Screening data: PubChem BioAssay, National Center for Advancing Translational Sciences (NCATS)
AMA1-RON2 inh – AMA1-RON2 (P. falciparum) interaction inhibition; AlphaScreen AMA1-biotinylated RON2 peptide binding; Potency, µM (top dose mostly 58.2 µM), inactives show at the highest dose activity change, negative = inhibition, hits mostly inhibitors; 360,000 compounds, 0.2% hits; AID 720542; active means well fitted inhibition curve with a large enough effect; inconclusive means small, poorly fitted or top-dose-only effect; inactive means no such curve, though single readings can be large or run the other way;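 further: potency means the concentration at half of the fitted maximal effect; 0% = vehicle wells and -100% = peptide control; nearly all actives have a fitted effect of over 45% in size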
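AMA1 (3D7) with his tag at 25 nM final met compounds first, then biotinylated RON2 peptide at 25 nM; detection used donor plus acceptor beads, 10 µg/mL apiece, read by AlphaScreen after 30 min at room temperature.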
LASV entry inh – blocks Lassa virus binding to or entry into cells; Lassa virus pseudotype entry inhibition, cell reporter; Potency, µM (highest dose often 37.9 µM), inactives show top-dose activity change, negative = inhibition, actives largely listed as inhibitors; 300,000 compounds, 1.2% hits; calls by dose curve; tested in HEK293 cells; further: potency means the concentration at half of the fitted maximal effect; on the % scale 0 is the no-effect control and ±100 the full control effect; nearly all actives have a fitted effect of over 50% in size
Shiga toxin inh – Shiga toxin inhibition. Vero cells, Shiga toxin protein synthesis inhibition reporter. inhibition, % at 38.7 µM. 290,000 compounds, 9.2% hits. AID 2315; in the data active means inhibition mostly above about 28%, no sharp cut-off; inactive means mostly below about 43%; further: 0% is about no effect
CHX counter – counter-screen hit for Shiga toxin inhibitors, cycloheximide; cell reporter, cycloheximide protein synthesis inhibition counterscreen; max response, %; 300,000 compounds, 12% hits; in the data active means max response mostly above about 13%, no sharp cut-off; inactive means mostly below about 14%; further: read at 38.3 µM for the half of the compounds with a filed dose; 0% is about no effect
Marburg entry inh – blocks Marburg virus binding to or entry into cells; Marburg virus pseudotyped entry inhibition, cell reporter; 300,000 compounds, 1.8% hits; Potency, µM (top dose mostly 37.8 µM), inactives show at the top dose activity change, negative = inhibition, hits mostly inhibitors; calls by dose curve; tested in HEK293 cells; further: potency means the concentration at half of the fitted maximal effect; on the % scale 0 is the no-effect control and ±100 the full control effect
Starred values were filed as active, the others as inactive; ? = inconclusive; · = no result shown; [ ] = remark or other dose. Many of the other results were omitted from the sample, so hits are more common in it than they were.

SMILES	AMA1-RON2 inh	LASV entry inh	Shiga toxin inh	CHX counter	Marburg entry inh
COC(=O)[C@H](CC(C)C)NC(=O)N1CCC(C)CC1	7%	?	-3	-1	15%
COc1ccc2c(c1OC)C(=O)OC2Nc1nc(-c2cc3cc(Br)ccc3oc2=O)cs1 (centres undefined)	13%	-12%	80*	37*	22%[46.1 µM]
Cc1cc(NC(=O)c2ccc([N+](=O)[O-])cc2Cl)no1	23%	·	70*	43*	·
Nc1nc(NC(=O)c2cccs2)nn1-c1ccccc1	-17%	-1%	84	30*	-26%
CC(C)(C)C(=O)NNC(=O)C1CC1(c1ccccc1)c1ccccc1 (centres undefined)	14%	?	10	-3	4%[46.1 µM]
CCN(CC)S(=O)(=O)c1cc(NC(=O)CNc2cccc(S(=O)(=O)N3CCOCC3)c2)ccc1C	-6%	?	·	·	?
C/C=C/c1ccc(OCC(=O)OCC)c(OC)c1	8%	10%[46.1 µM]	37	14*	?
Cc1ccc(NC(=O)c2snc3ccc(Cl)cc23)cc1C	-9%	6%	32*	38*	12%
CCOC(=O)C1CCN(C(=O)c2cc3cc(Br)ccc3oc2=O)CC1	-3%	·	6	-7	·
Cc1ccc(NC(=O)COC(=O)CSC(=S)N2CCOCC2)cc1	0%	16%	42	27*	3%
Cc1cc(C)n2nc(-c3cccc(Br)c3)cc2n1	9%	?	·	32*	3%[46.1 µM]
CCCCNC(=O)NS(=O)(=O)c1ccc(CO)cc1	·	·	-15	-10	·
COC(=O)N[C@@H](c1ccc2ccccc2c1)C(C(C)=O)C(=O)OC (some centres undefined)	·	·	·	·	-16%[14.2 µM]
COc1cc(-c2nc(-c3ccc(C)nc3OC)no2)cc(OC)c1OC	·	·	-14	-2	0%
CCCc1c(C(=O)N/N=C(\C)c2ccc(CC(C)C)cc2)nnn1-c1nonc1N	6%	·	·	·	·
COc1ccc(CNCc2cn(-c3cccc(F)c3)nc2-c2ccc(C)o2)cc1	-3%	·	15	11*	·
O=C(Nc1ccccn1)c1cc2cc([N+](=O)[O-])ccc2s1	-4%	·	79*	40*	·
Cc1n[nH]c(=S)n1/N=C/c1ccc(OCc2ccc(Cl)cc2Cl)cc1	44%	?	79*	39*	?
CCOc1ccc(-n2nc3ccc(NC(=O)Cc4ccccc4)cc3n2)cc1	·	-7%[46.1 µM]	·	·	·
CCc1cccc(C)c1NC(=O)CCS(=O)(=O)c1ccc2c(c1)oc(=O)n2C	·	-1%[46.1 µM]	·	·	·
CC(C)n1cc(/C=C/c2cc[n+](C)cc2)c2ccccc21	6%	?	-1	-2	2.5µM*
Cc1cccc(S(=O)C(c2ccccc2)c2ccccc2)c1 (centres undefined)	-1%	-29%	·	·	-22%
Cc1ccc(NC(=O)Nc2nc3c(s2)CCCCCC3)cc1C	·	3%[46.1 µM]	·	·	·
Nc1cc(OC(=O)c2ccco2)nn1S(=O)(=O)c1ccc(F)cc1	-16%	3%	-17	-3	2%
C/C=C/c1ccc(OCCCNC2CCCC2)c(OC)c1	-16%	?	-8	-7	?
SMILES	AMA1-RON2 inh	LASV entry inh	Shiga toxin inh	CHX counter	Marburg entry inh
CCOC(=O)c1sc(=NC(=O)c2cccc(Br)c2)n(C)c1C	-5%	?	18	20*	-27%[46.1 µM]
CC(C)N1CCC(N2CCN(Cc3ccc(-c4ccc(Cl)cc4)o3)CC2CCO)CC1 (centres undefined)	-6%	?	7	2	3.2µM*
CN1OC[C@@H]2CN(C(=S)NCCc3ccccc3)[C@H](c3ccc(N4CCCCC4)cc3)C[C@@H]21	-22%	·	·	·	·
Cc1cccc(-c2cc3nc(C)cc(C)n3n2)c1	-13%	?	75*	49*	?
Cc1ccc(NC(=O)c2sc3nc(C)nc(N4CCN(c5ccccn5)CC4)c3c2C)c(C)c1	-15%	-26%	-3	-4	11µM*
Cc1[nH]c2ccccc2c1/C=N/NC(=O)CNC(=O)c1ccco1	5%	8%	-27	-2	-2%
S=C(Nc1ccccc1Cl)NC1CCCCCC1	52%	-3%	63*	18*	6%
CC(C)Cn1c(=O)c(C(=O)Nc2ccccc2S(N)(=O)=O)c(O)c2ccccc21	39%	-2%	11	8	-28%
CSCCC(NC(=O)c1ccccc1Cl)C(=O)NNC(=O)c1ccncc1 (centres undefined)	42%	21%	·	·	-3%
CC1(C)CC(=O)/C(=N/Nc2ccc(Cl)cc2)CO1	0%	·	93*	32*	·
CC(C)(C)C(=O)Cn1ncc(Cl)c(Cl)c1=O	13%	·	-31	-14	·
O=C(OCc1nnc(-c2ccccc2)o1)C12CC3CC(CC(Br)(C3)C1)C2	25%	·	56*	35*	·
Cc1[nH]c2ccccc2c1/C=N/NC(=O)CNC(=O)c1cccs1	-6%	?	14	3	?
